Experimental data published in PubChem BioAssay (NCI).
Compounds without any hit were thinned out: in the full panel of roughly 83,000, 20% have a hit.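 A percent growth of 40 corresponds to 60% growth inhibition; 0 means no net growth; -100 means all cells died. Active threshold: below 10.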 Values without a mark were called inactive. Active and inactive are the calls of the source.

Tested on: SK-MEL-2 melanoma
Experiment: NCI-60 one-dose screen, 48 h (100 = growth as untreated, 0 = no growth, -100 = all killed)
Conditions: 10 µM

| SMILES | growth |
| --- | --- |
| COc1ccc(C(O)c2ccccc2)cc1 (centres undefined) | 112% |
| CC1CC(O)C2C3(C)CCCC2(COC3=O)C12CCC1(CCOC1=O)O2 (centres undefined) | 117% |
| c1ccc2c(c1)Sc1ccccc1S2 | 112% |
| Cc1ncc(C#N)c(N)n1 | 106% |
| CC(=O)Nc1cccc(Cl)c1C | 100% |
| NCCCN | 122% |
| CCCC(C)OCC(=O)O (centres undefined) | 104% |
| C#CC(C(C)C)N(CCO)CCCC (centres undefined) | 111% |
| O=C(O)/C=C/c1ccc2c(c1)CCC2 | 110% |
| CC1(C(=O)O)NC(C(=O)O)Cc2c1[nH]c1ccccc21 (centres undefined) | 93.7% |
| COc1cc(C2c3cc4c(cc3C3OC(=O)C2C3CO)OCO4)cc(OC)c1OC (centres undefined) | 7.33% (active) |
| O=[N+]([O-])c1ccc(/C=C/C=C/c2ccccc2)c(Cl)c1 | 94.3% |
| COc1ccc(-c2cc3c(nn2)-c2ccccc2C3=O)cc1 | 65.5% |
| COc1cccc(/C=N/NC(=S)NC2CC3CCC2C3)c1O (centres undefined) | 69% |
| CCN(CC)CCCC(C)Nc1ccnc(/C=C/c2ccc(Cl)cc2)c1 (centres undefined) | -69.4% (active) |
| CC(=O)C1CCCCC1 | 106% |
| CC(=O)OCCO | 143% |
| O=C(/C=C/C(=O)c1ccccc1)c1ccccc1 | 119% |
| CC(=O)OCC1OC(OC2=C(CC=C(C)C)C(=O)c3ccccc3C2=O)C(OC(C)=O)C(OC(C)=O)C1OC(C)=O (centres undefined) | 58.7% |

| SMILES | growth |
| --- | --- |
| O=C(/C(=N/O)c1ccccc1)c1ccccc1 | 121% |
| c1ccc(/C(=N\N=C(/c2ccccc2)c2cccs2)c2cccs2)cc1 | 89.1% |
| CC(C)=NNC(N)=S | 112% |
| CCn1c(=O)n(C)c2c(=O)n(C)c(=O)n(C)c21 | 104% |
| Cc1cccc(CO)c1 | 110% |
| O=C(O)c1cccc([N+](=O)[O-])c1 | 112% |
| O=C(O)COCC(=O)O | 107% |
| O/N=C/c1ccc(O)cc1O | 92.9% |
| CCOC(=O)C(O)C(O)C(=O)OCC (centres undefined) | 103% |
| O=C(O)CCCC(=O)O | 106% |
| C=C[Si](OC(C)=O)(OC(C)=O)OC(C)=O | 109% |
| Clc1ccc(-c2nnc(-c3cccc4ccccc34)o2)cc1 | 96.4% |
| O=C1C=C(Nc2ccc([N+](=O)[O-])cc2)c2ccccc2C1=O | -7.97% (active) |
| CCN1C(=O)/C(=C/C=C/N(C)c2ccccc2)SC1=S | 82.5% |
| CC(=O)Cc1ccc(-c2ccccc2)cc1 | 102% |
| O=P(O)(O)OCC(O)CO (centres undefined) | 117% |
| Cc1ccc(C(O)C2CC2)cc1 (centres undefined) | 104% |
| c1cc[n+](C2c3ccccc3C([n+]3ccccc3)c3ccccc32)cc1 (centres undefined) | 92.8% |
| O=S(=O)(Cc1ccccc1)c1ccccc1 | 114% |

Tested on: SN12C renal
Experiment: as above
Conditions: 10 µM

| SMILES | growth [%] |
| --- | --- |
| COc1ccc(C(O)c2ccccc2)cc1 (centres undefined) | 104 |
| CC1CC(O)C2C3(C)CCCC2(COC3=O)C12CCC1(CCOC1=O)O2 (centres undefined) | 113 |
| c1ccc2c(c1)Sc1ccccc1S2 | 93.2 |
| Cc1ncc(C#N)c(N)n1 | 103 |
| CC(=O)Nc1cccc(Cl)c1C | 99.7 |
| NCCCN | 101 |
| CCCC(C)OCC(=O)O (centres undefined) | 103 |
| C#CC(C(C)C)N(CCO)CCCC (centres undefined) | 102 |
| O=C(O)/C=C/c1ccc2c(c1)CCC2 | 95.4 |
| CC1(C(=O)O)NC(C(=O)O)Cc2c1[nH]c1ccccc21 (centres undefined) | 95.8 |
| COc1cc(C2c3cc4c(cc3C3OC(=O)C2C3CO)OCO4)cc(OC)c1OC (centres undefined) | 23.8 |
| O=[N+]([O-])c1ccc(/C=C/C=C/c2ccccc2)c(Cl)c1 | 98.3 |
| COc1ccc(-c2cc3c(nn2)-c2ccccc2C3=O)cc1 | 72.7 |
| COc1cccc(/C=N/NC(=S)NC2CC3CCC2C3)c1O (centres undefined) | 57.9 |
| CCN(CC)CCCC(C)Nc1ccnc(/C=C/c2ccc(Cl)cc2)c1 (centres undefined) | 61.1 |
| CC(=O)C1CCCCC1 | 97.5 |
| CC(=O)OCCO | 98.5 |
| O=C(/C=C/C(=O)c1ccccc1)c1ccccc1 | 108 |

| SMILES | growth [%] |
| --- | --- |
| CC(=O)OCC1OC(OC2=C(CC=C(C)C)C(=O)c3ccccc3C2=O)C(OC(C)=O)C(OC(C)=O)C1OC(C)=O (centres undefined) | 52 |
| O=C(/C(=N/O)c1ccccc1)c1ccccc1 | 94.6 |
| CC(C)=NNC(N)=S | 74.4 |
| CCn1c(=O)n(C)c2c(=O)n(C)c(=O)n(C)c21 | 105 |
| Cc1cccc(CO)c1 | 106 |
| O=C(O)c1cccc([N+](=O)[O-])c1 | 103 |
| O=C(O)COCC(=O)O | 102 |
| O/N=C/c1ccc(O)cc1O | 98 |
| CCOC(=O)C(O)C(O)C(=O)OCC (centres undefined) | 102 |
| O=C(O)CCCC(=O)O | 102 |
| C=C[Si](OC(C)=O)(OC(C)=O)OC(C)=O | 110 |
| O=C1C=C(Nc2ccc([N+](=O)[O-])cc2)c2ccccc2C1=O | 39.8 |
| CCN1C(=O)/C(=C/C=C/N(C)c2ccccc2)SC1=S | 94.4 |
| CC(=O)Cc1ccc(-c2ccccc2)cc1 | 86.3 |
| O=P(O)(O)OCC(O)CO (centres undefined) | 98.5 |
| Cc1ccc(C(O)C2CC2)cc1 (centres undefined) | 102 |
| c1cc[n+](C2c3ccccc3C([n+]3ccccc3)c3ccccc32)cc1 (centres undefined) | 26.7 |
| O=S(=O)(Cc1ccccc1)c1ccccc1 | 104 |
